One assay has as its target SpBzz1-D2. The assay can be described thus: SPOT peptide array binding signal intensity (averaged, normalized) (arbitrary units (background-subtracted, floor 0; scale differs between SH3 domains)); higher = stronger binding of the SH3 domain to the peptide. The method in brief: (§1)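 Spot intensities were captured after detection with anti-GST antibody, an HRP-linked anti-mouse secondary and luminol, and quantified with Genespotter. The probes were GST-fused SH3 domains from four yeast species, produced in E. coli BL21(DE3), purified on glutathione Sepharose and incubated at 10 μg/ml overnight at 4°C on cellulose-bound synthetic 15-mer peptides with cysteines replaced by serines. Binding signal is the normalized, background-subtracted spot intensity averaged over replicates, and its arbitrary units differ between domains.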
For the molecule RVTRKRPREPKSTND, the “SPOT peptide array binding signal intensity” value was at most 0.

The next assay deals with SpCyk3. Described as above. The method in brief:
as §1
Regarding RVTRKRPREPKSTND, the “SPOT peptide array binding signal intensity” value came to 4.5.

The next assay has as its target SpHof1. Described as above. The method in brief:
as §1
For RVTRKRPREPKSTND, the “SPOT peptide array binding signal intensity” value came out at 222.

For a further assay, the target named is SpHof1-2. Described as above. The method in brief: as §1
RVTRKRPREPKSTND: the “SPOT peptide array binding signal intensity” value is 5.5.

The next assay concerns the target SpHof1-3. Described as above. The method in brief:
as §1
Take RVTRKRPREPKSTND: the “SPOT peptide array binding signal intensity” value was 316.

Another assay concerns the target SpHse1. The description is as above. The method in brief: as §1
Take RVTRKRPREPKSTND: the “SPOT peptide array binding signal intensity” value amounted to 298.

The target in another assay is SpLsb1. The description is as above. The method in brief:
as §1
Take RVTRKRPREPKSTND: the “SPOT peptide array binding signal intensity” value was 11.5.

The target of the next assay is SpLsb4. The description is as above. The method in brief:
as §1
As for RVTRKRPREPKSTND, the “SPOT peptide array binding signal intensity” value was 292.

The target in a further assay is SpMyo1. The description is as above. The method in brief: as §1
With RVTRKRPREPKSTND, the “SPOT peptide array binding signal intensity” value was found to be 3.

The next assay concerns the target SpNbp2. The description is as above. The method in brief: as §1
As for RVTRKRPREPKSTND, the “SPOT peptide array binding signal intensity” value was found to be 1040.

A further assay has as its target SpPex13. Described as above. The method in brief:
as §1
On to RVTRKRPREPKSTND, for which the “SPOT peptide array binding signal intensity” value was determined as 13.

The next assay concerns the target SpRvs167. Described as above. The method in brief:
as §1
For the molecule RVTRKRPREPKSTND, the “SPOT peptide array binding signal intensity” value came out at 7.33.

A further assay addresses SpSla1-D1-D2. The assay is described as above. The method in brief: as §1
Take RVTRKRPREPKSTND: the “SPOT peptide array binding signal intensity” value amounted to 1.

The next assay has as its target SpSla1-D3. The description is as above. The method in brief: as §1
Turning to RVTRKRPREPKSTND, the “SPOT peptide array binding signal intensity” value was 5.

The values are drawn from the supplement of paper PMC4466140.
